Measured values taken from the OligoGym collection.

Molecular target: MIS12
Assay: pooled miR-30 sensor sort-seq; sequence = guide strand
Settings: shRNA
Note: reference of the scale not given here.

Row | Sequence | sensor-assay potency score (higher = more potent)
1 | TGAAATGCAATGTAGATCCGAA | 0.0164
2 | TTGGTTTGAACAGTCACTGGTA | 0.981
3 | TTTATCTTCAGGAAGCAAGATG | -0.586
4 | TATGATTCTACTTTTTGACAGG | -0.668
5 | TAATGTTCTGTAGTTTTCTGGA | -0.154
6 | TAGATCCGAAGCATGCACGTTT | 0.233
7 | TTTTTTGCTCTTCTAATTCTGC | -0.78
8 | TTGAAATGCAATGTAGATCCGA | 0.852

Molecular target: MKNK2
Assay: as above
Settings: shRNA

Row | Sequence | sensor-assay potency score (higher = more potent)
9 | TTGAGTTTGATGCCGCTGCCCA | -0.98
10 | TAGATGCTAGCCTCCTCGCTGA | -0.602
11 | TTTGTTATGCAGAAAGTCCAAG | -0.811
12 | TAGGACGTTCCTGTGTCCCTGG | 0.366
13 | ATCAGCTCTAGGACGTTCCTGT | -0.0446
14 | TCAAACAGCATGTTCTGGCAGG | -0.787
15 | TTGTCGGGGAACTCGTACTTGC | -1.05
16 | TGATGCAGGTCTGCACTCGGGC | -1.01
17 | TCCAGCTCGTTGAAGTGCCGGC | -1.11
18 | TTATGCAGAAAGTCCAAGGCGC | -0.181
19 | TTGATGCAGGTCTGCACTCGGG | -1.43
20 | TTCCTCTGCAGGACCATGGGAG | -0.448

Molecular target: MLL
Assay: as above
Settings: shRNA

Row | Sequence | sensor-assay potency score (higher = more potent)
21 | TTAAAGTCCACTCTGATCCTGT | 0.574
22 | TTTGCTTAGAACTATTGCCATT | -1.46
23 | TTCTGCTTCACAATCCTCCTTA | 0.726
24 | TATACTTTTAGAATCTTTCTTC | 0.988
25 | TTGTTTAAGACTCTTACTCTTC | -0.426
26 | TATCTCTGGAACTAGATCCCAT | 0.126
27 | TTTTCGTCGTTCTAGATCCAAA | -1.11
28 | TTCTGTTGTAGGCAGCTGCTGA | -0.148
29 | TAAGACATGATCAACTACTTTG | -0.602
30 | TTACTCTTCTCAATCTTGCAGA | 0.352
31 | TCGGTGTAGACTCTAATCGGGC | -1.36

Molecular target: MMADHC
Assay: as above
Settings: shRNA

Row | Sequence | sensor-assay potency score (higher = more potent)
32 | TTTCTTGTTCAACAGGTGCATC | -1.26
33 | TAATTTCTTGTTCAACAGGTGC | -0.82
34 | TTTGCCATTAGCTACTTCTGGA | -0.35
35 | TTTTCTAAGAGCACTTCTCTTT | -0.6
36 | TTCTTCTGTGAAGCAGTCCCAT | -0.488
37 | TTGTGTTACAGTCAGAATCATT | -1.32
38 | TGTATTGCACACTCTACTCTGG | 0.407
39 | TTCTTCACTCCAAACAGTCATA | -1.24
40 | TTCGAGAGCATATATCTGGAGG | -0.923
